In PubChem BioAssay one finds composite z-score and composite Z-score data, which are given here for 14 compounds.

The structures appear in SMILES notation. Calls of active or inactive are those of the source.

Experiment [1] concerns the target Albumin (Bos taurus) (UniProt P02769). The experiment is described as follows: compounds binding labelled BSA control protein – biochemical, small-molecule microarray, Alexa647 label, 635/667 nm fluorescence, artefact control for SMM control protein annotation, profiling panel (AID 1118).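 Note: score merges 667 nm emission intensity and signal-to-noise per printed compound spot.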 The settings on record: BSA-A647 binding, fluorescence 635 nm, higher = more signal.

Experiment [2] in a line: probe aXIP binding to arrayed compounds – biochemical, NeuroSMM set, 635/667 nm fluorescence, primary screen (AID 1119).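 Note: probe is the protein aXip251-270 applied at 1 µg/mL to compound-printed slides; binding of probe to printed compounds measured as 667 nm fluorescence plus signal to noise.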 Conditions: small-molecule microarray, higher = more signal, called active from +8 up or from −8 down.
Experiment [3] can be described thus: probe aNOTCH3 binding on compound microarray – biochemical, small-molecule microarray, 635/667 nm fluorescence, primary screen (AID 1120).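 Note: probe is a biotin-tagged antibody raised against NOTCH3 rather than NOTCH3 protein; score merges spot fluorescence near 667 nm with spot signal to noise.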 The settings on record: higher = more signal.
Experiment [4] in a line: probe aNOTCH2 binding on compound microarray – biochemical, small-molecule microarray, 635/667 nm fluorescence, primary screen (AID 1121).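 Note: score merges feature fluorescence read at 667 nm with its signal to noise.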 Conditions: higher = more signal.
The target of experiment [5] is Carbonic anhydrase 2 (Homo sapiens) (UniProt P00918). The experiment is described as follows: compounds binding carbonic anhydrase 2 – biochemical, small-molecule microarray, Alexa647-labelled CAII, profiling panel (AID 1122). The settings on record: CAII-A647 binding fluorescence, higher = more signal.
The nature of experiment [6]: COS7 lysate on small-molecule microarray, probe aHis, 635 nm (AID 1123).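 Note: z-score combines 667nm fluorescence intensity with signal-to-noise per printed compound spot.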 The settings on record: COS7 cell lysate, fluorescence, higher = more signal.
Experiment [7] can be described thus: probe aLAP1 signal on lysate-treated microarray – cell lysate, small-molecule microarray, COS7 lysate, primary screen (AID 1124).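 Note: lysate comes from COS7 cells expressing LAP1 and is applied at 0.3 µg/mL; score merges spot fluorescence near 667 nm with signal-to-noise over triplicate slides.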 The settings on record: probe aLAP1, fluorescence, higher = more signal.
For experiment [8], the system named is Sam68 (KHDRBS1). The experiment is described as follows: compounds binding KHDRBS1 protein – biochemical, small-molecule microarray, 635 nm fluorescence, primary screen (AID 1125).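 Note: score merges 667 nm channel intensity with signal to noise over triplicate slides.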 The settings on record: higher = more signal.
Experiment [9] has as its system Chordin-like protein 2 (CHRDL2). Description: compounds binding chordin-like 2 – biochemical, small-molecule microarray, 635 nm fluorescence, primary screen (AID 1126).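 Note: printed compound slides probed with Chrdl2 protein at 4 µg/mL for 1 h at 4 C; score merges 667 nm emission intensity with signal to noise over three replicate slides.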 Conditions: fluorescence 635 nm, higher = more signal.
Experiment [10] deals with Concanavalin-A (Canavalia ensiformis) (UniProt P02866). The experiment is described as follows: compounds binding concanavalin A lectin – biochemical, small-molecule microarray, Alexa647 label, 635 nm, artefact control for SMM control protein annotation, primary screen (AID 1127).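 Note: z combines 667 nm emission intensity with signal-to-noise across three replicate slides.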 The settings on record: ConA-A647 binding fluorescence, higher = more signal.
Concanavalin-A (Canavalia ensiformis), sequence (P02866 whole entry, looked up): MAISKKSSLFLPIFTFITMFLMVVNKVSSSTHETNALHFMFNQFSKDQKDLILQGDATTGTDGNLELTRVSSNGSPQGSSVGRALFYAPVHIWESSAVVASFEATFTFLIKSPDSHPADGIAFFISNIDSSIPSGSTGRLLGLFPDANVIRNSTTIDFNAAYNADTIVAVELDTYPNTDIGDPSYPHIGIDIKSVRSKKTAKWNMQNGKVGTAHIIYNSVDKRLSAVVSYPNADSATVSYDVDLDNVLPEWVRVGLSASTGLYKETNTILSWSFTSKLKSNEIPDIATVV

Albumin (Bos taurus), sequence (P02769 whole entry, looked up): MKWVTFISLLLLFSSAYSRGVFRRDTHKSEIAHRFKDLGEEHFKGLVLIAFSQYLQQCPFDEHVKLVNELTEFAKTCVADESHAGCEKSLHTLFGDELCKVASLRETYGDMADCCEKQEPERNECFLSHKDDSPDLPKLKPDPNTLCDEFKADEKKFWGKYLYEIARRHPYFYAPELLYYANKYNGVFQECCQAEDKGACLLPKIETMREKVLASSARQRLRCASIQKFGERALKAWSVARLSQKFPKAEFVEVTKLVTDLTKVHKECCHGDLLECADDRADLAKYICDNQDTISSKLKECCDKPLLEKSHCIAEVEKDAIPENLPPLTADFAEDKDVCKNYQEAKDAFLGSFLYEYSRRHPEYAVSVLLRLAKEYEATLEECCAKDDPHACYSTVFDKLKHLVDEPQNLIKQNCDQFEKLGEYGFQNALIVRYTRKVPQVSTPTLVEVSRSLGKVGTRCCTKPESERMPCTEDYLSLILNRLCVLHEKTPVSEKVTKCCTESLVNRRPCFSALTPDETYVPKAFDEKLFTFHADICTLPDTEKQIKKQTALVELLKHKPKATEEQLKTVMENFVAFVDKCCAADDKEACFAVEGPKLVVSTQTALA

Consider `COCCCNC(=O)[C@@]1(Cc2ccccc2I)c2ccccc2C(=O)N(Cc2ccccc2C(F)(F)F)[C@H]1c1ccc(CO)cc1`, for which the composite z-score in experiment [1] is 0.251; in experiment [3] it was -0.136; in [4], -0.148; in [5], 0.487; in [6], 1.85; in [7], -0.462. The composite z-score in [8] was 0.302; in [9], -1.44; in experiment [10], -0.375. Moreover, the composite Z-score in experiment [2] was 0.29 (inactive).

Consider `C=CCC(OC(C)=O)[C@@H]1[C@@H](N(Cc2cccc3ccccc23)C(=O)c2ccc(C)cc2)c2cc(OCCCO)ccc2N1C(=O)Cc1ccc2ccccc2c1` (stereo not given in full), for which the composite z-score is 0.706 in experiment [1]; -0.0044 in experiment [3]; -0.149 in experiment [4]; 0.15 in [5]; 0.738 in experiment [6]; -0.0124 in experiment [7]. The composite z-score in experiment [8] was -1.29; in [9] it was 0.0854; in [10], -0.0292. Also, in experiment [2], the composite Z-score is -0.758 (inactive).

Turning to `C=C(C)C1CN([C@H](CO)c2ccccc2)C(=O)/C1=C\c1ccccc1` (stereo not given in full), the composite z-score was 0.252 in experiment [1]; -0.0647 in [3]; -0.0741 in experiment [4]; 0.158 in experiment [5]; -0.574 in experiment [6]; 0.027 in experiment [7]. In addition, the composite z-score in [8] amounted to 0.168; in experiment [9], 0.467; in experiment [10], 0.0006. Further, in experiment [2], the composite Z-score is -0.137 (inactive).

Turning to `CC[C@@H](O[Si](C#C[Si](C(C)C)(C(C)C)C(C)C)(C(C)C)C(C)C)c1cn(Cc2cccc(Cl)c2)nn1`, the composite z-score in experiment [1] was 0.0711; in [3], -0.119; in experiment [4] it was -0.0495; in [5] it was 0.226; in experiment [6], 0.233; in experiment [7], 0.773. Moreover, the composite z-score in [8] is 1.04; in experiment [9] it was 0.451; in experiment [10] it was 0.68. The composite Z-score in experiment [2] is -0.0359 (inactive).

Take `C=CCNC(=O)[C@@H]1[C@H]2C(=O)O[C@H](c3ccccc3)[C@H](c3ccccc3)N2[C@H](c2ccc(O)cc2)[C@@]12C(=O)Nc1ccc(C#CC3=CCCCC3)cc12`: the composite z-score in experiment [1] is 0.543; in experiment [3], 1.22; in [4], -0.0857; in experiment [5] it was 0.676; in [6], 1.69; in [7] it was 1.24. For the same compound, the composite z-score amounted to 1.32 in experiment [8], 0.334 in experiment [9] and 1.04 in experiment [10]. Further, the composite Z-score in [2] was 0.986 (inactive).

Regarding `CC(C)N1C(=O)[C@@]2(Cc3ccccc31)c1ccccc1C(=O)N(Cc1ccccc1)[C@H]2c1ccc(CO)cc1`, the composite z-score in experiment [1] is -0.103; in experiment [3], -0.118; in [4] it was -0.205; in experiment [5], -0.224; in [6], 0.0227; in [7] it was 1.79. Further, the composite z-score is 0.316 in experiment [8], 0.702 in experiment [9] and -0.0679 in experiment [10]. In addition, the composite Z-score in [2] was -0.289 (inactive).

For the compound `CN1C(=O)C2CC=C(C3=CCO[C@@H]3[C@H]3CCCN3S(=O)(=O)c3ccccc3[N+](=O)[O-])CC2C1=O` (stereo not given in full), the composite z-score was 0.811 in [1]; -0.0647 in experiment [3]; -0.106 in experiment [4]; -0.0199 in experiment [5]; 0.205 in experiment [6]; -0.065 in experiment [7]. For the same compound, the composite z-score in [8] was -0.7; in experiment [9], -0.537; in experiment [10], -0.65. Moreover, the composite Z-score in experiment [2] is 0.0129 (inactive).

As for `O=C(NC1CC1)[C@@H]1c2ccccc2C(=O)N(C2CCCCC2)[C@H]1c1ccc(CO)cc1`, the composite z-score in experiment [1] was -0.0383; in experiment [3], -0.214; in [4], -0.136; in experiment [5], 0.554; in experiment [6], 2.64; in [7], 1.99. The composite z-score in experiment [8] was 0.454; in [9], -0.696; in experiment [10], 0.332. Further, the composite Z-score in [2] was 0.635 (inactive).

`O=C1C2C=CC(C(O)C3CC=CCC3)N(Nc3ccc([N+](=O)[O-])cc3)C2C(=O)N1c1ccccc1` (stereo not given): the composite z-score amounted to 0.82 in [1]; 0.749 in experiment [3]; 0.326 in experiment [4]; 0.693 in experiment [5]; 2.5 in experiment [6]; 1.21 in experiment [7]. Also, the composite z-score in [8] was determined as 1.33; in experiment [9] it was 0.729; in experiment [10] it was 1.07. Moreover, the composite Z-score in experiment [2] is 0.626 (inactive).

Turning to `C=CCNC(=O)[C@@H]1[C@H]2C(=O)O[C@H](c3ccccc3)[C@H](c3ccccc3)N2[C@H](c2ccc(OCCO)cc2)[C@@]12C(=O)Nc1ccc(C#CCNC(N)=O)cc12`, the composite z-score in [1] was 0.567; in experiment [3] it was -0.076; in [4] it was -0.13; in experiment [5], 0.336; in [6], 0.813; in experiment [7], 0.268. For the same compound, the composite z-score in experiment [8] was 1.33; in experiment [9], -0.822; in [10], 0.6. The composite Z-score in [2] was 0.0324 (inactive).

As to `CCCCN1CC=CC23O[C@@H]4/C=C\CCCOC(=O)C4[C@H]2C(=O)N(CCCCCCO)[C@@H]3C1=O` (stereo not given in full), the composite z-score in experiment [1] is -0.768; in experiment [3] it was -0.165; in experiment [4], -0.172; in experiment [5], 0.83; in [6] it was 1.66; in experiment [7] it was 1.17. For the same compound, the composite z-score is 0.177 in experiment [8], -1.87 in experiment [9] and -0.535 in experiment [10]. Moreover, the composite Z-score in experiment [2] was 0.276 (inactive).

For `COCCOC(=O)N1C(=O)[C@@]2(c3ccccc31)[C@H](C(=O)Nc1nc3ccccc3s1)[C@H]1C(=O)O[C@H](c3ccccc3)[C@H](c3ccccc3)N1[C@@H]2c1ccccc1OCCO`, the composite z-score was 0.0171 in experiment [1]; 0.291 in experiment [3]; -0.0684 in experiment [4]; 0.526 in experiment [5]; 1.54 in experiment [6]; 1.63 in [7]. The composite z-score in [8] came to 1.3; in [9] it was 0.145; in [10] it was 1.08. For the same compound, the composite Z-score in experiment [2] was 0.0308 (inactive).

`C=C(COC)C(=O)CC[C@@H](OC(=O)c1ccccc1-c1ccccc1C(=O)O)c1ccccc1OCCO`: the composite z-score is -0.597 in experiment [1]; -0.122 in experiment [3]; -0.0174 in experiment [4]; 0.531 in [5]; -0.381 in [6]; 1.67 in experiment [7]. In addition, the figures for the composite z-score in experiment [8], in experiment [9] and in experiment [10] were 0.448, 0.538 and 0.0185, respectively. Further, in experiment [2], the composite Z-score is 0.49 (inactive).

For the compound `CCc1cccc(NC(=O)O[C@H]2[C@H](OC(=O)Nc3ccccc3-c3ccccc3)[C@H](OC(=O)Nc3ccccc3-c3ccccc3)[C@@H](OC)O[C@@H]2CO)c1`, the composite z-score in [1] was 0.715; in experiment [3] it was 0.122; in experiment [4], -0.0273; in [5], 0.728; in [6], 2.04; in [7] it was 0.0611. The composite z-score in [8] turned out to be 1.28; in experiment [9] it was 0.478; in experiment [10] it was 1.12. The composite Z-score in [2] was 0.814 (inactive).
